The structures appear in SMILES notation. Activity calls are given as the source filed them.

Assay [1] relates to Plasmodium falciparum Sir2 (PF13_0152, Sir2A). Description: Plasmodium falciparum Sir2A binding compounds – biochemical, small-molecule microarray, 635 nm fluorescence, primary screen (AID 1098).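 Note: score merges spot fluorescence intensity with its signal-to-noise ratio.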 Conditions: fluorescence 635 nm, higher = more signal.
A short description of assay [2]: probe aDKK1 binding to arrayed compounds – biochemical, biotinylated probe, 635/667 nm fluorescence, primary screen (AID 1099).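 Note: score merges 667nm spot fluorescence with signal to noise across triplicate slides.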 The note with it: small-molecule microarray, higher = more signal.
Assay [3] can be described thus: probe aCHRDL2 binding to arrayed compounds – biochemical, biotinylated probe, 635/667 nm fluorescence, primary screen (AID 1100). Conditions: small-molecule microarray, higher = more signal.
Assay [4] can be described thus: change in splice reporter luminescence, either direction, cell-based, HEK293, spliceosome inhibition project, primary screen (AID 1101).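 Note: HEK293 cells carrying a splicing-competent luciferase reporter gene; test concentration not given here.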 Conditions: HEK293 splicing luciferase reporter, 24 h, higher = more signal, called active from +8 up or from −8 down. (A reporter such as luciferase makes a cellular process visible.)
Assay [5] deals with Fibroblast growth factor 10 (Homo sapiens) (UniProt O15520). Description: compounds binding fibroblast growth factor 10 – biochemical, small-molecule microarray, 635 nm fluorescence, primary screen (AID 1102). Conditions: FGF10 binding, fluorescence 635 nm, higher = more signal.
Assay [6] has as its system glycogen synthase kinase-3 (GSK3A per assay name; protocol says GSK3B). Description: compounds binding glycogen synthase kinase-3 – biochemical, small-molecule microarray, 635 nm fluorescence, GSK3A, primary screen (AID 1103). Note: the record names both GSK3A and GSK3B. The note with it: fluorescence 635 nm, higher = more signal.
The target in assay [7] is Epidermal growth factor receptor (Homo sapiens) (UniProt P00533). Nature of the assay: compounds binding epidermal growth factor receptor – biochemical, small-molecule microarray, 635 nm fluorescence, primary screen (AID 1104).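 Note: score merges 667 nm emission intensity with spot signal to noise over triplicate slides.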 The note with it: EGFR binding, higher = more signal.
In assay [8] the target is Follistatin-related protein 3 (Homo sapiens) (UniProt O95633). Nature of the assay: compounds binding follistatin-related protein 3 – biochemical, small-molecule microarray, 635 nm fluorescence, primary screen (AID 1105).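 Note: score merges emission near 667 nm and signal to noise per printed spot across three slides.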 Conditions: FSTL3 binding, higher = more signal.
Assay [9] addresses Dickkopf-related protein 1 (Homo sapiens) (UniProt O94907). Description: small molecules binding DKK1 protein – biochemical, small-molecule microarray, 635 nm fluorescence scan, primary screen (AID 1106).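 Note: score merges emission near 667 nm with signal to noise over three replicate slides.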 The note with it: higher = more signal.
Assay [10] deals with Inhibin beta A chain (activin A). Description: small molecules binding activin A – biochemical, small-molecule microarray, 635 nm fluorescence scan, primary screen (AID 1107).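 Note: mouse activin A protein probed at 4.33 µg/mL on printed slides; score merges bound-protein fluorescence near 667 nm with spot signal-to-noise.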 Conditions: INHBA, higher = more signal.
Assay [11] deals with Human papillomavirus type 1a protein E7 (residues 44-93). Description: small molecules binding HPV E7 44-93 – biochemical, small-molecule microarray, residues 44-93, 635 nm fluorescence, primary screen (AID 1108).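 Note: E7 fragment applied at 1 µg/mL in TBST for 1 h at 4 C; score combines spot fluorescence with its signal to noise ratio.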 Conditions: fluorescence 635 nm, higher = more signal.
The nature of assay [12]: hepatitis C replication reporter changes, two-sided – Huh7 cells, luciferase reporter, HCV replication inhibitor project, primary screen (AID 1109).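 Note: huh7 hepatoma cells harbouring a luciferase neomycin HCV replicon reporter; luciferase luminescence as measure of HCV replicon replication; test concentration not given here.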 The note with it: Huh7 HCV replicon luciferase reporter, 48 h; higher = more signal.
For assay [13], the target named is Left-right determination factor 2 (Homo sapiens) (UniProt O00292). Nature of the assay: small molecules binding LEFTY2 protein – biochemical, small-molecule microarray, 635 nm fluorescence scan, primary screen (AID 1110). Conditions: higher = more signal.
The target in assay [14] is Calmodulin-1 (Homo sapiens) (UniProt P0DP23). Description: small molecules binding calmodulin-1 with EGTA – biochemical, small-molecule microarray, Cy5-labelled CALM1, profiling panel (AID 1111).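 Note: labelled calmodulin applied in Tris saline Tween buffer holding calcium plus EGTA and DTT.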 The note with it: Cy5-CALM1 binding fluorescence, higher = more signal.
Assay [15] has the same target. Nature of the assay: small molecules binding Ca-loaded calmodulin-1 – biochemical, small-molecule microarray, Cy5-labelled CALM1, plus calcium, artefact control for SMM control-protein annotation, profiling panel (AID 1112).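 Note: score merges spot fluorescence with signal to noise from triplicate slides.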 Conditions: Cy5-CALM1 binding fluorescence, higher = more signal.
Assay [16] in a line: probe aWnt5a binding to arrayed compounds – biochemical, biotinylated probe, 635/667 nm fluorescence, primary screen (AID 1113).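 Note: score merges 667 nm fluorescence intensity with signal-to-noise per printed feature.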 Conditions: small-molecule microarray, higher = more signal.
Assay [17] can be described thus: probe aShh binding to arrayed compounds – biochemical, biotinylated probe, 635/667 nm fluorescence, primary screen (AID 1114).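 Note: probe is biotin-labelled aShh protein from a stem cell growth factor screen; measures binding of labelled protein to compounds printed on the slide; score merges feature fluorescence at 667 nm with signal-to-noise.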 Conditions: small-molecule microarray, higher = more signal.
Assay [18] is described as follows: probe aNog binding to arrayed compounds – biochemical, biotinylated probe, 635/667 nm fluorescence, primary screen (AID 1115).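 Note: probe is biotinylated aNog protein used at 0.15 µg/mL for 1 h at 4 C; z-score combines 667 nm fluorescence of each spot with its signal to noise.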 Conditions: small-molecule microarray, higher = more signal.
Assay [19] deals with Torsin-1A-interacting protein 1 (Homo sapiens) (UniProt Q5JTV8). Nature of the assay: compound microarray binding of lysate hLAP1 – cell lysate, small-molecule microarray, COS7 lysate, 635/667 nm fluorescence, primary screen (AID 1116). The note with it: 635 nm fluorescence, higher = more signal.
The target in assay [20] is Alpha-bungarotoxin (Bungarus multicinctus) (UniProt P60615). Nature of the assay: compounds binding labelled alpha-BTX control protein – biochemical, small-molecule microarray, Alexa647 label, 635/667 nm fluorescence, artefact control for SMM control protein annotation, profiling panel (AID 1117). Conditions: alpha-BTX-A647 binding fluorescence, higher = more signal.
Sequence of Alpha-bungarotoxin (Bungarus multicinctus) (P60615 whole entry, looked up): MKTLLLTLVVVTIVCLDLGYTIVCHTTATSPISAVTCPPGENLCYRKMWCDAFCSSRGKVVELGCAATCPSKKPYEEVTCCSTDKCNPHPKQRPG

Sequence of Follistatin-related protein 3 (Homo sapiens) (O95633 whole entry, looked up): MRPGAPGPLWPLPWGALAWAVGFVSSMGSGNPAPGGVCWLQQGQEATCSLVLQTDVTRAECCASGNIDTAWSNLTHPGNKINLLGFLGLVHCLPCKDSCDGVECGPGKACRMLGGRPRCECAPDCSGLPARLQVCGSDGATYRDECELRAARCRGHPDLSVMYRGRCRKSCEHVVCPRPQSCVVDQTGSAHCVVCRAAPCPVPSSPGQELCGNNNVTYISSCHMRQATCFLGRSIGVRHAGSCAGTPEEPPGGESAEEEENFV
Sequence of Dickkopf-related protein 1 (Homo sapiens) (O94907 whole entry, looked up): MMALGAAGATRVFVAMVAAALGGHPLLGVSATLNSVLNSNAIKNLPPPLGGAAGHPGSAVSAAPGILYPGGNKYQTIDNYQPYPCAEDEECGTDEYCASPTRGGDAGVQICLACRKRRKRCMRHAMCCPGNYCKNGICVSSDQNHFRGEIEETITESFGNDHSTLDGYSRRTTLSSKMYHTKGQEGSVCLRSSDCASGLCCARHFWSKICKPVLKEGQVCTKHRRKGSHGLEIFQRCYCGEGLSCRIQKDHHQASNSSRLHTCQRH
Sequence of Torsin-1A-interacting protein 1 (Homo sapiens) (Q5JTV8 whole entry, looked up): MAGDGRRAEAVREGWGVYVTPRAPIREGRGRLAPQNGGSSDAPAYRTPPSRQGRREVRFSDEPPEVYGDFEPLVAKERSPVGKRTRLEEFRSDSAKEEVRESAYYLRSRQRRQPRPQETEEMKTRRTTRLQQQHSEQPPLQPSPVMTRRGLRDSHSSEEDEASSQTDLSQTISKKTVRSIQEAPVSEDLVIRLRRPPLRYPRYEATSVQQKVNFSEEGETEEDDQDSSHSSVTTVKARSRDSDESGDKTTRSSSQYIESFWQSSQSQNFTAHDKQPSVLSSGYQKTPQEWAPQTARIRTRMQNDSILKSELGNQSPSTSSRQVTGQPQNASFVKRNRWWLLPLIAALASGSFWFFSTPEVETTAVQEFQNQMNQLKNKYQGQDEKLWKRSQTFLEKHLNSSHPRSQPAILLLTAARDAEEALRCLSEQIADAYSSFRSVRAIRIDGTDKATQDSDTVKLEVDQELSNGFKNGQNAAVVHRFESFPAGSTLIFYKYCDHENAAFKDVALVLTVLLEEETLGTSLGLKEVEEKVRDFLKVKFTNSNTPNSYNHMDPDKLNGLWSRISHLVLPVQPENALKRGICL
Sequence of Left-right determination factor 2 (Homo sapiens) (O00292 whole entry, looked up): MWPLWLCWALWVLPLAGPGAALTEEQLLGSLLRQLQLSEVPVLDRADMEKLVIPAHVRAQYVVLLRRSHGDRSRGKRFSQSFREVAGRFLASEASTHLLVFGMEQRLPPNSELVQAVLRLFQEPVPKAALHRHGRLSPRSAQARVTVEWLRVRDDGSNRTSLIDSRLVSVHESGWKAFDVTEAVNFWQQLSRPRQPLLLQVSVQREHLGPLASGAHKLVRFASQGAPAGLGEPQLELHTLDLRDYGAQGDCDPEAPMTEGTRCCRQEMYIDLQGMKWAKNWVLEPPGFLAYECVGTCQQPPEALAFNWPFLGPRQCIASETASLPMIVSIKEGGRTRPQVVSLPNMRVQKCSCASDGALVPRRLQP
Sequence of Fibroblast growth factor 10 (Homo sapiens) (O15520 whole entry, looked up): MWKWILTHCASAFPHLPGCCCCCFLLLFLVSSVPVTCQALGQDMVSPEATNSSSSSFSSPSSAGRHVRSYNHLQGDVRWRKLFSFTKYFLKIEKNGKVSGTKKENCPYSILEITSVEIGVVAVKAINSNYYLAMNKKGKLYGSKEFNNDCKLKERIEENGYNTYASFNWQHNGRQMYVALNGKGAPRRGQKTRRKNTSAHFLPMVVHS
Sequence of Epidermal growth factor receptor (Homo sapiens) (P00533 whole entry, looked up): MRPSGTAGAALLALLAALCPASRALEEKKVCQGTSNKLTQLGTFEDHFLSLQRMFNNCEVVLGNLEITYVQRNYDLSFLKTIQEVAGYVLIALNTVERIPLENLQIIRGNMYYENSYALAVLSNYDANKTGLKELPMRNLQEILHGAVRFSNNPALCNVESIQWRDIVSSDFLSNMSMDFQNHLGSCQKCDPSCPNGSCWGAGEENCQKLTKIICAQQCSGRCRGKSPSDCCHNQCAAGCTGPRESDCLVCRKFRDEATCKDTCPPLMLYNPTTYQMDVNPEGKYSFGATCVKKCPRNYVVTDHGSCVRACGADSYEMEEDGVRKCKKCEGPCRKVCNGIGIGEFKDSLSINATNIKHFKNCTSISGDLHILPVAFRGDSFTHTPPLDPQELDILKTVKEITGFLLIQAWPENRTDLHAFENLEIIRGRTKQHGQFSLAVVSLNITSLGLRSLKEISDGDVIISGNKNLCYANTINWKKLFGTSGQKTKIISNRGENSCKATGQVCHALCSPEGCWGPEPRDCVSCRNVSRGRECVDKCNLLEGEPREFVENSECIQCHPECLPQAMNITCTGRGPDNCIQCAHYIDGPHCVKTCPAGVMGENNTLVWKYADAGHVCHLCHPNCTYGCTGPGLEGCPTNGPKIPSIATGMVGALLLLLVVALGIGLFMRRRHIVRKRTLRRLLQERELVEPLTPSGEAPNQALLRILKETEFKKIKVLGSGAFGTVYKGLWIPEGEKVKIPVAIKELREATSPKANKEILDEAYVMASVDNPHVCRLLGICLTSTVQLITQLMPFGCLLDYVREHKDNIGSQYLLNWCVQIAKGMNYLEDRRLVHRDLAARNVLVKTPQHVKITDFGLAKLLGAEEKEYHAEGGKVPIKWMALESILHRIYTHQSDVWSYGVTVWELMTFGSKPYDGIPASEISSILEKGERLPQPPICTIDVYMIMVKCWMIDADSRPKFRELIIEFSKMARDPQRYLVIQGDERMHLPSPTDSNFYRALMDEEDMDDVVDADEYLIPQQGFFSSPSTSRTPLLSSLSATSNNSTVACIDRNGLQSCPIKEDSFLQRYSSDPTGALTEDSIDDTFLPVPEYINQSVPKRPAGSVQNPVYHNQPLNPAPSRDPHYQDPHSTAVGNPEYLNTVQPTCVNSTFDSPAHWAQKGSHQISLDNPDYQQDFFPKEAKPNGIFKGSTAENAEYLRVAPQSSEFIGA

Consider `COc1cc(CO)cc(I)c1O[C@H]1C=C(C(=O)NCCO)C[C@@H](NCc2ccc(F)cc2)[C@@H]1O`, for which the composite z-score was 0.935 in assay [1]; -0.197 in assay [2]; -0.162 in assay [3]; 1.43 in [5]; 0.191 in assay [6]; -0.0831 in assay [7]. Further, the composite z-score in assay [8] was 0.991; in assay [9], 0.978; in [10], -0.144; in assay [11], -1.08; in assay [13] it was 0.275; in assay [14], 0.433. Moreover, the composite z-score in assay [15] was -0.918; in assay [16], -0.202; in assay [17], 0.0684; in [18] it was -0.506; in assay [19] it was 0.0217; in assay [20], 0.2. In addition, the values for the z-score in assay [4] and in [12] were -1.05 (inactive) and -4.07, respectively.
Consider `C[C@]1(C(=O)NC2CC2)c2ccccc2C(=O)N(Cc2ccccc2)[C@H]1c1ccc(CO)cc1`, for which the composite z-score in assay [1] is 1.13; in assay [2], 0.432; in assay [3] it was 0.951; in [5], -1.01; in [6], -0.84; in assay [7], -1.12. The composite z-score in assay [8] was -0.761; in assay [9], -0.594; in [10], -0.0478; in [11] it was -0.614; in assay [13] it was -1.25; in assay [14], -0.875. The composite z-score in [15] was -0.629; in assay [16] it was -0.148; in [17], -0.352; in assay [18], 0.113; in assay [19], -0.0199; in assay [20], -1.02. In addition, the z-score in assay [4] is -0.502 (inactive); in [12], -0.582.
Consider `Cc1ccccc1C(O)C1C=CC2C(=O)N(C)C(=O)C2N1N(c1ccccc1)c1ccccc1` (stereo not given), for which the composite z-score is -0.167 in [1]; 0.858 in [2]; 0.11 in assay [3]; 0.362 in [5]; -0.401 in [6]; 0.304 in assay [7]. Moreover, the composite z-score in assay [8] is 0.0459; in assay [9] it was 0.119; in [10], 1.33; in assay [11], -1.19; in [13], -0.0024; in [14], -0.945. The composite z-score was -0.454 in assay [15]; 0.0737 in [16]; 0.0582 in assay [17]; 0.387 in [18]; 0.0266 in assay [19]; 0.305 in assay [20]. For the same molecule, the values for the z-score in assay [4] and in assay [12] were 0.595 (inactive) and -0.247, respectively.
With `O[C@@H](Cc1ccccc1)[C@@H](/C=C/C1CC1)N(CC#Cc1ccccc1)Cc1cccc(Cl)c1`, the composite z-score in assay [1] is -0.546; in assay [2] it was 0.232; in [3], 1.34; in [5], -1.72; in assay [6], -1.01; in assay [7], -1.69. Also, the composite z-score in assay [8] is -1.54; in assay [9] it was -1.49; in assay [10] it was 0.285; in assay [11], -0.55; in assay [13], -1.61; in assay [14], -0.738. Moreover, the composite z-score in assay [15] was 0.352; in assay [16], -0.275; in [17] it was -0.147; in assay [18], -0.196; in assay [19] it was -0.565; in [20] it was -0.0369. Moreover, the results for the z-score in [4] and in assay [12] were -1.61 (inactive) and -1.52, respectively.
`COCCOC(=O)N1C(=O)[C@@]2(c3cc(C#CCCO)ccc31)[C@H](C(=O)Nc1nc3ccccc3s1)[C@H]1C(=O)O[C@H](c3ccccc3)[C@H](c3ccccc3)N1[C@@H]2c1ccccc1OCCO`: the composite z-score was found to be 1.42 in assay [1]; 0.331 in [2]; 0.411 in [3]; 1.12 in [5]; 1.08 in assay [6]; 0.561 in assay [7]. The composite z-score was found to be 1.11 in assay [8]; 0.452 in [9]; 0.923 in [10]; 0.792 in [11]; 0.674 in [13]; 0.827 in assay [14]. Further, the composite z-score in assay [15] is -0.112; in [16], -0.0025; in [17], 0.0469; in assay [18] it was -0.588; in assay [19], 0.811; in [20] it was 1.45. Moreover, the z-score in assay [4] was 0.0499 (inactive); in assay [12], -1.71.
In the case of `CCOC(=O)C1=C[C@@H](c2ccccc2)N(S(=O)(=O)c2ccc(C)cc2)[C@H]1c1ccccc1Cl`, the composite z-score in [1] is 1.9; in assay [2], 0.379; in assay [3], -0.229; in [5], 1.29; in assay [6], 1.29; in [7], 0.683. The composite z-score came out at 1.05 in [8]; 0.508 in assay [9]; 0.556 in assay [10]; 1.32 in [11]; 0.553 in [13]; 1.06 in assay [14]. Besides, the composite z-score in [15] was -0.651; in assay [16] it was -0.0161; in assay [17], 0.0121; in [18], -0.0784; in [19], 0.731; in [20], 1.04. The z-score in assay [4] is 0.328 (inactive); in [12] it was -1.55.
